Anesthetic bind: qHTS Assay for Identification of Novel General Anesthetics. Ferritin light chain (Equus caballus), P02791. apoferritin/1-aminoanthracene competitive binding, fluorescence. Potency, µM (doses to about 77.5 µM), without a hit: at the highest dose activity change, negative = displacement, usual class: inhibitors. hit rate 0.074% among 350,000; also: potency is read from the fitted curve at half-maximal effect; % is scaled to controls: 0 for no effect and ±100 for the full control effect; nearly all actives have a fitted effect of over 20% in size
Target sequence (P02791 2-175 limits assumed): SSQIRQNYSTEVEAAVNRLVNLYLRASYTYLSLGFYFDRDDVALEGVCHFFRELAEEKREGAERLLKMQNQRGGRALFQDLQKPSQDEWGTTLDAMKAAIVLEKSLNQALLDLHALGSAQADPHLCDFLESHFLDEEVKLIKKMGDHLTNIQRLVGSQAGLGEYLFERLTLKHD
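Steps: apoferritin (10 uM) was premixed with half-saturated 1-AMA in PBS, compounds were pin-transferred, plates stood 10 min at room temperature, fluorescence was read at 380/535 nm, and curves were fitted with a Hill equation.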
Giardia killer: Small Molecules that selectively kill Giardia lamblia: qHTS. Giardia lamblia trophozoite viability. activity change, % at 7.66 µM, hits read low. hit rate 0.15% among 340,000. AID 540267, 2011; in the data active = activity change below about -80%; inconclusive = between about -30% and that limit;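 also: parasites exposed to compound for two days anaerobically before the ATP read; % is scaled to controls: 0 for no effect and ±100 for the full control effect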
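Giardia lamblia trophozoites (100 cells/well) were incubated with compounds for 48 h at 37 deg C under anaerobic conditions. Viability was read as ATP content by one-step luminescence after 15-30 min at room temperature.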
Nrf2 block: Nrf2 qHTS screen for inhibitors; Potency, µM (top dose mostly 46 µM), for the others: at the highest dose activity change, negative = inhibition, actives largely listed as inhibitors; A549 ARE-Fluc reporter, luciferase luminescence, 18-24 h; hit rate 2.1% among 360,000; also: potency is read from the fitted curve at half-maximal effect; % is scaled to controls: 0 for no effect and ±100 for the full control effect; nearly all actives have a fitted effect of over 60% in size
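A549 ARE_Fluc cells, 5000/well, 5% FBS OPTI-MEM; compounds in dose-response, 18-24 h at 37 °C/5% CO2; CellTiter-Fluor viability read (Ex 405/Em 525), then BugLite luciferase luminescence = Nrf2 activity.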
mIDH1 inhibitor: qHTS for Inhibitors of mutant isocitrate dehydrogenase 1 (IDH1): qHTS; Isocitrate dehydrogenase [NADP] cytoplasmic (Homo sapiens), O75874; IDH1-R132H enzyme, NADPH consumption, diaphorase/resazurin fluorescence; Potency, µM (series often up to 76.6 µM), for inactives: at the highest dose activity change, negative = inhibition, most hits filed as inhibitors; hit rate 0.093% among 390,000; AID 602179, 2012; also: potency is read from the fitted curve at half-maximal effect; % is scaled to controls: 0 for no effect and ±100 for the full control effect; nearly all actives have a fitted effect of over 65% in size
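IDH1-R132H (0.5 ug/mL dispensed) in pH 7.5 Tris buffer was preincubated 30 min with compound, then given a substrate mix of 0.016 mM NADPH and 2 mM alpha-KG for 80 min at room temperature; remaining NADPH was read by diaphorase/resazurin fluorescence.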
Nrf2 activator: qHTS of Nrf2 Activators; AREc32 ARE-luciferase reporter (MCF7-derived line), luminescence, 24 h; AID 624171, 2012; hit rate 0.31% among 410,000; Potency, µM (top dose mostly 46.1 µM), without a hit: at the top dose activation, hits mostly activators; also: potency is read from the fitted curve at half-maximal effect; % of control where 0% means no effect; nearly all actives have a fitted effect of over 65% in size
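Cells of the AREc32 ARE-luciferase line are plated in OPTI-MEM containing 5% FBS and left overnight at 37 deg C. Compounds are pinned in, incubation continues 24 hr, and firefly luciferase signal is then measured.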
A549 viability: Nrf2 qHTS screen for inhibitors: counterscreen for cytotoxicity; Potency, µM (series often up to 46 µM), inactives show top-dose activity change, negative = cytotoxicity, actives largely listed as inhibitors; A549 ARE-Fluc cells, CellTiter-Fluor viability, 18-24 h; hit rate 0.16% among 390,000; also: potency is read from the fitted curve at half-maximal effect; % is scaled to controls: 0 for no effect and ±100 for the full control effect
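A549 ARE-Fluc cells in 5% FBS OPTI-MEM, 5000 cells/well, rested 2 h then exposed to compounds in concentration-response for 18-24 h at 37 °C. Viability by CellTiter-Fluor fluorescence (Ex 405/Em 525) after 30 min; luciferase luminescence (BugLite, 15 min, RT) read afterwards.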
* hit, by the source's call; u = inconclusive; x = no result given; ! = not confirmed by another sample; [ ] = another dose, or the depositor's remark. A selection: hits, their analogues and other compounds. The true share with any hit is near 2.3%. Unless noted, calls follow the shape of the dose curve; as a rule, active = well fitted curve in the direction sought with a large enough effect; inconclusive = small, poorly fitted or top-dose-only effect, or another doubt; inactive = no such curve, though single readings can be large; an effect the other way counts as inactive or inconclusive.

SMILES	Anesthetic bind	Giardia killer	Nrf2 block	mIDH1 inhibitor	Nrf2 activator	A549 viability
COc1ccc(NC(=O)c2cc3n(n2)C(C(F)(F)F)CC(c2ccc4c(c2)OCO4)N3)cc1OC (configuration not stated)	-16%	-2	23µM*	-2%	0%	-26%
Cc1cc(N2CCCC(C(=O)Nc3ccc4c(c3)CCC4)C2)n2ncnc2n1 (configuration not stated)	-12%	-5	13µM*	4%	0%	-14%
COc1cccc(-c2csc3ncnc(Sc4nnnn4C)c23)c1	x	9	26µM*!	x	u	u
Cc1ccc(C(=O)N/N=C/c2ccc(-c3cccc(Cl)c3)o2)cn1	-10%	4	-21%	2%	0%	-19%
CC1CCCCN1c1ncnc2ccccc12 (configuration not stated)	-17%	30	u	8%	3%	10%
CCCN(CCC)C(=O)/C=C/c1cccc([N+](=O)[O-])c1	0%	54	-8%	2%	12%	12%
O=C(COC(=O)Cn1cnc2ccccc2c1=O)Nc1ccc(Cl)c(C(F)(F)F)c1	25µM*	5	u	-2%	-1%	1%
Cc1ccc(CNC(=S)NC2CCC(C(C)(C)C)CC2)cc1 (configuration not stated)	u	0	21µM*	-5%	-2%	-23%
Oc1ccc(C[C@H]2CN([C@@H](Cc3ccc(O)cc3)CN3CCC[C@@H]3CN3C(=S)NC[C@@H]3Cc3ccccc3)C(=S)N2CC2CCCCCC2)cc1	x	x	x	x	-3%	x
CCc1ccc2[nH]c(=O)c(C(c3nnnn3CC3CCCO3)N3CCCc4ccccc43)cc2c1 (configuration not stated)	-15%	1	23µM*	-8%	0%	u
O=C(Nc1ccc([N+](=O)[O-])cc1)Nc1ccc(OC(F)F)c(Cl)c1	-2%	2	21µM*	-3%	-1%	u
O=C(COc1ccccc1)OCc1cc(=O)n2nc(C3CC3)sc2n1	u	x	u	9%	0%	5%
O=C(COC(=O)c1ccc(C(F)(F)F)cc1)NC(=O)C1CCCCC1	x	-8	u	x	x	3%
Cc1nc2c(c(SCC(=O)Nc3ccccc3C(F)(F)F)n1)CCC2	-10%	x	u	5%	0%	2%
COc1ccc2c(C)c(CC(=O)N3CCN(C(=O)C4COc5ccccc5O4)CC3)c(=O)oc2c1 (configuration not stated)	u	0	23µM*	1%	0%	13%
COc1cc2[nH]c(C)c(-c3ccccc3)c(=O)c2cc1Cl	x	x	x	x	0%	x
C=NC(C(=O)NC1C(=O)N2C1SC(C)(C)C2C(=O)O)c1ccccc1 (configuration not stated)	-3%	x	x	x	x	x
CCOC(=O)c1ccc(S(=O)(=O)N2CCN(c3nc(-c4ccccc4)nc4ccccc34)CC2)cc1	x	14	u	x	x	-1%
Cc1cc(Br)cn2c(Cc3ccsc3)c(-c3ccco3)nc12	x	x	x	x	7.1µM*	x
C=CCOC(=O)C1=C(C)NC(SCC)=C(C#N)C1c1ccc(Cl)cc1 (configuration not stated)	88%	-6	21µM*	-4%	0%	u
S=C(Nc1ccccc1Cl)N(Cc1ccccc1)Cc1ccccn1	48%	-1	21µM*	1%	0%	-10%
Cc1cccc(Cn2c(Cc3ccccc3)nc3ccccc32)c1	50%	8	u	1%	4%	-5%
O=C(Nc1ccc(NC(=O)c2cccc([N+](=O)[O-])c2)cc1)c1cccc([N+](=O)[O-])c1	-7%	0	2%	8%	u	14%
O=C(Nc1nc2c(s1)CCCC2)c1ccc(Br)o1	-20%	-14	u	8%	13µM*	-1%
CCc1ccc2[nH]c3nc(SCC(=O)NNC(=O)c4ccc(C(C)(C)C)cc4)nnc3c2c1	-9%	6	u	0%	-1%	12µM*

Compound activity as filed in PubChem.
